The text below walks through data of publication PMC7862700, “An all-to-all approach to the identification of sequence-specific readers for epigenetic DNA modifications on cytosine”.

Common to all, as to assay: DAPPL (digital affinity profiling via proximity ligation, sequencing); 10 mM Tris-HCl pH 7.5, 50 mM NaCl, 1 mM DTT, 4% glycerol, room temperature, 30 min; GST-TFs on glutathione beads, 16-mer random dsDNA library, 0.1% formaldehyde crosslink after washing; high values mean tight binding
Common to all, as to details: protein: recombinant; tags: N-terminal GST; dsDNA, one strand shown

One assay has as its target T1, FLI1 (Homo sapiens, UniProt Q01543 1-452).
T1 sequence: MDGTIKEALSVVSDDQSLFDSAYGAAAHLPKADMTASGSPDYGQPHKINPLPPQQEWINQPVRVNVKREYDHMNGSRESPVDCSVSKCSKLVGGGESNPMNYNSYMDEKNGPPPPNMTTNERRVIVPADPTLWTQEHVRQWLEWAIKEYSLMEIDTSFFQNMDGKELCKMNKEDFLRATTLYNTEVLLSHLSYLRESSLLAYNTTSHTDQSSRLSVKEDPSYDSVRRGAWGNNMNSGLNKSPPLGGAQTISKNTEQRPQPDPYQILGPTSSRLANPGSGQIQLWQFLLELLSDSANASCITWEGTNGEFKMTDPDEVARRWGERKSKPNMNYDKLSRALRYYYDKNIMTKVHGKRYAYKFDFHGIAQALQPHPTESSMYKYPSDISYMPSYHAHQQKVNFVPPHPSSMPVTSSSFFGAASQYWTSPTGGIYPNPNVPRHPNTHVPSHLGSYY
A digest of the protocol: (§1)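 Binding signal is defined as a hexamer's read frequency for one factor over its frequency for the tag-only sample. To obtain reads, GST-fused human transcription factors were expressed in yeast, captured on glutathione beads, barcoded with DNA and pooled with that sample. Pools met 200 nmole of a 16-mer random double-stranded DNA library in Tris/NaCl/DTT/glycerol buffer for 30 min at room temperature before washing, 0.1% formaldehyde crosslinking, proximity ligation (BsaI/T4 ligase, 1 h, 37 °C), PCR and Illumina NextSeq500 sequencing.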

The target of the next assay is T2, ELK1 (Homo sapiens, UniProt P19419 1-428).
T2 sequence: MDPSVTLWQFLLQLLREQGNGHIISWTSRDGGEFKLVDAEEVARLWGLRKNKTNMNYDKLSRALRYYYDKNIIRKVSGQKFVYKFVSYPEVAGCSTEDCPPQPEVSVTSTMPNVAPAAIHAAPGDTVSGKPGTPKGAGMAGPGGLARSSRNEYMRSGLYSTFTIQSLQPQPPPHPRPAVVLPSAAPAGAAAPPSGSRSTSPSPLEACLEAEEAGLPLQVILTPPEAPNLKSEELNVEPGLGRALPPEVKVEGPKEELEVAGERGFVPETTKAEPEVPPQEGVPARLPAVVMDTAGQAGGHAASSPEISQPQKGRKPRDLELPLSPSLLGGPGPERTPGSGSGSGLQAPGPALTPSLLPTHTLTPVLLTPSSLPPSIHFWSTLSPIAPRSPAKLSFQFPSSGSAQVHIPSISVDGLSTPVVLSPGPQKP
In short, it runs like this: as §1

The next assay addresses T3, GABPA (Homo sapiens, UniProt Q06546 1-454).
T3 sequence: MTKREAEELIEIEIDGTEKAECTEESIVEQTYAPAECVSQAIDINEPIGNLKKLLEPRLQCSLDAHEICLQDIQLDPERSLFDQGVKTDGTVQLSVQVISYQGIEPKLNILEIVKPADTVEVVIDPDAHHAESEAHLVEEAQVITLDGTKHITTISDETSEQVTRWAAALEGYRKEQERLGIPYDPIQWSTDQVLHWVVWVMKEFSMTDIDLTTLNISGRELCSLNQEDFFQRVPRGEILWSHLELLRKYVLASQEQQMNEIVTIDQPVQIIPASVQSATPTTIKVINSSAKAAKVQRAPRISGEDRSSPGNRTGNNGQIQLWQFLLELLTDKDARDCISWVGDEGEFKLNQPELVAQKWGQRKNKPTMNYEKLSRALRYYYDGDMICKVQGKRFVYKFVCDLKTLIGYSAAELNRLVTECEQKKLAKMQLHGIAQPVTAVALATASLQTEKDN
In short, it runs like this: as §1

Another assay deals with T4, ERG (Homo sapiens, UniProt P11308 1-479).
T4 sequence: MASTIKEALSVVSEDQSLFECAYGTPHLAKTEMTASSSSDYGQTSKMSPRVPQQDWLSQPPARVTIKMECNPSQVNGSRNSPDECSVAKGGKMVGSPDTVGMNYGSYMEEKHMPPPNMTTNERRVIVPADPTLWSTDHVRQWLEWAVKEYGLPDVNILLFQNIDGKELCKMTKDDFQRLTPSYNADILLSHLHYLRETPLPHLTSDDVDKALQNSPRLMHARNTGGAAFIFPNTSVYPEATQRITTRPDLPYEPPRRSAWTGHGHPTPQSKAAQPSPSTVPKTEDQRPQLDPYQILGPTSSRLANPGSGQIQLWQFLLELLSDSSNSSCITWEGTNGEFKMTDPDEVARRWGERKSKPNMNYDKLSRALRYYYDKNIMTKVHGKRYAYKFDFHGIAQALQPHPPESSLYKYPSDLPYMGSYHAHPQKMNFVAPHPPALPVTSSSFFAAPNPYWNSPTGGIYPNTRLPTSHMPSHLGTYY
A digest of the protocol: as §1

Another assay has as its target ELF1 (Homo sapiens, UniProt P32519 1-619). A digest of the protocol: as §1
For another assay, the target named is T5, EHF (Homo sapiens, UniProt Q9NZC4 1-300).
T5 sequence: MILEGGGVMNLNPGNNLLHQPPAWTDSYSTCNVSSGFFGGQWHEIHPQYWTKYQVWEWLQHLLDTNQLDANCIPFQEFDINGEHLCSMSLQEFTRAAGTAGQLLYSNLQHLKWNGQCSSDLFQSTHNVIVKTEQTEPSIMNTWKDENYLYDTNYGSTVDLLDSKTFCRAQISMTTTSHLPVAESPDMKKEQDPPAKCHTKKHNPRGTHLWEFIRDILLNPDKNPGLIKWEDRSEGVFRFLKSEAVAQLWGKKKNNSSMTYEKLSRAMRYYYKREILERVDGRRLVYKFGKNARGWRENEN
In short, it runs like this:
as §1

Another assay addresses SPI1 (Homo sapiens, UniProt P17947 1-270). In short, it runs like this:
as §1

For a further assay, the target named is SPIB (Homo sapiens, UniProt Q01892 1-262). A digest of the protocol:
as §1

Another assay addresses T6, ELK3 (Homo sapiens, UniProt P41970 1-407).
T6 sequence: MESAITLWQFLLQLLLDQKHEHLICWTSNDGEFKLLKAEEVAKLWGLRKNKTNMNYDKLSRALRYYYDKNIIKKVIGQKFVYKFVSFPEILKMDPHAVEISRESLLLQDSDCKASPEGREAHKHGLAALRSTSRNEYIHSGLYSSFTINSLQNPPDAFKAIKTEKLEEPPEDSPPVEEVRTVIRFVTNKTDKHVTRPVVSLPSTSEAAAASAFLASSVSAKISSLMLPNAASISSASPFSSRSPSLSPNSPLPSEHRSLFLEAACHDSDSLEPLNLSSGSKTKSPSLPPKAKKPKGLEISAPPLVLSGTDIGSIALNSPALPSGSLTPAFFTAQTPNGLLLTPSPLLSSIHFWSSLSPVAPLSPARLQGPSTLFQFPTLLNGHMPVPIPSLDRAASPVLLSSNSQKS
In short, it runs like this: as §1

For the next assay, the target named is T7, FEV (Homo sapiens, UniProt Q99581 1-238).
T7 sequence: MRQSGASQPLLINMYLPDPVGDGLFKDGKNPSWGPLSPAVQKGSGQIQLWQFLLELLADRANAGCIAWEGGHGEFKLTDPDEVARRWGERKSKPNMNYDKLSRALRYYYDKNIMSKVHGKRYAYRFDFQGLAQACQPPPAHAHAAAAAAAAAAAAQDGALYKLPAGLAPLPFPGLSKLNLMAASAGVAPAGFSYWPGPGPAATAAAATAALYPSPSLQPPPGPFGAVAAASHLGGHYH
In short, it runs like this: as §1

The target in the next assay is ETV5 (Homo sapiens, UniProt P41161 1-510). In short, it runs like this: as §1
Chain of ETV5 (P41161 whole entry): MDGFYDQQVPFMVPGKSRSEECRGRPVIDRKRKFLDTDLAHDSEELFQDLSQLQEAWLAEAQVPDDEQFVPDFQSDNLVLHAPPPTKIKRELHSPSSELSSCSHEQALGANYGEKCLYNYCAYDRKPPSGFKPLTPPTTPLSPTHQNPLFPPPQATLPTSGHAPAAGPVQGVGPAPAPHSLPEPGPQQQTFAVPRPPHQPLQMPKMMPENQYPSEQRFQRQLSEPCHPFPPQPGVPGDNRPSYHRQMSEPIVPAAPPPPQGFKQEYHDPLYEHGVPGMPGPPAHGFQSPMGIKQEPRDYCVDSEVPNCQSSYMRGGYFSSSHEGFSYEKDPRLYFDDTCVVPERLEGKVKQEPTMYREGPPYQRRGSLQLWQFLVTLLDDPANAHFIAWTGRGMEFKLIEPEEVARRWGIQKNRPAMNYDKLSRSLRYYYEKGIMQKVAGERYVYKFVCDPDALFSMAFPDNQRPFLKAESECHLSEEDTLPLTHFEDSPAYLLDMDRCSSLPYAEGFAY
Another assay addresses T8, SPIC (Homo sapiens, UniProt Q8N5J4 1-248).
T8 sequence: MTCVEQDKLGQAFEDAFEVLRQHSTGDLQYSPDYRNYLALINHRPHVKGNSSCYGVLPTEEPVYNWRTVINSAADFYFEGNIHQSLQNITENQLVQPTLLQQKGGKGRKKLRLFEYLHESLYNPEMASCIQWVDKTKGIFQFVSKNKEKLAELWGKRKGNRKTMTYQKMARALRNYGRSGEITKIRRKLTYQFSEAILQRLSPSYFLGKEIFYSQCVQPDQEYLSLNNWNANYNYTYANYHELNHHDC
A digest of the protocol:
as §1

Another assay has as its target ELF4 (Homo sapiens, UniProt Q99607 1-663). In short, it runs like this:
as §1

The next assay has as its target T9, ELK4 (Homo sapiens, UniProt P28324-2 1-405).
T9 sequence: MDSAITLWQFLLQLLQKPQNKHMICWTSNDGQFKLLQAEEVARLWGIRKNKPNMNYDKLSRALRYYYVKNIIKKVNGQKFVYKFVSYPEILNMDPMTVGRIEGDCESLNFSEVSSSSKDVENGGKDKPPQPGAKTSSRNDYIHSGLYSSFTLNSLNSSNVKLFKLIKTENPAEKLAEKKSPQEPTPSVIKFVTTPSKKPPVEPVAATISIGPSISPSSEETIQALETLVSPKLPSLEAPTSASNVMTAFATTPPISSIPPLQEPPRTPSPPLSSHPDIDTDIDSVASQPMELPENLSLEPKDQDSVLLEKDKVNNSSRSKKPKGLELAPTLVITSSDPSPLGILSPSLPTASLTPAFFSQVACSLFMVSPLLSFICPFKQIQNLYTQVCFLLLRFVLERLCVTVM
A digest of the protocol: as §1

A further assay addresses T10, ETV2 (Homo sapiens, UniProt O00321 1-342).
T10 sequence: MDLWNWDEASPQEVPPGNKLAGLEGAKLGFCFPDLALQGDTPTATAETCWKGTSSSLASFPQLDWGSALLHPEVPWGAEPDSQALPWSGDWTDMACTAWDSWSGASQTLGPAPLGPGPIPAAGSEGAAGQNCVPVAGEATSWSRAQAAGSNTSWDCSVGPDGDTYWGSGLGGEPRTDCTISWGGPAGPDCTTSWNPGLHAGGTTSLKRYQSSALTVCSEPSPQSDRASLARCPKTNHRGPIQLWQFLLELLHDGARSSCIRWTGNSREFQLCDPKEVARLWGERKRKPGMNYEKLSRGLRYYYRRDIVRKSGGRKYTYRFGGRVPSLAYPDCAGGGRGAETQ
A digest of the protocol:
as §1

Another assay has as its target T11, ELF3 (Homo sapiens, UniProt P78545 1-371).
T11 sequence: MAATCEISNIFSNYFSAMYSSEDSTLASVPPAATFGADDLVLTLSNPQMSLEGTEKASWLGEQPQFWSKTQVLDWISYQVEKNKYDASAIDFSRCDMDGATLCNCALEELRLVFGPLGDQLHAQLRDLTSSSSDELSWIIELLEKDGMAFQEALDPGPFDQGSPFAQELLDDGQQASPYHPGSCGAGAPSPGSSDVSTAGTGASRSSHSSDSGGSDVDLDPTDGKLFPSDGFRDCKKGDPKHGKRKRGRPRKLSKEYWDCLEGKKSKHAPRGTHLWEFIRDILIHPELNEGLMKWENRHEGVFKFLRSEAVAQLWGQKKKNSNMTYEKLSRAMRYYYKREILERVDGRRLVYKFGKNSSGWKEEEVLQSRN
In short, it runs like this: as §1

In a further assay the target is ETV1 (Homo sapiens, UniProt P50549 1-477). A digest of the protocol:
as §1

Chain of SPIB (Q01892 whole entry): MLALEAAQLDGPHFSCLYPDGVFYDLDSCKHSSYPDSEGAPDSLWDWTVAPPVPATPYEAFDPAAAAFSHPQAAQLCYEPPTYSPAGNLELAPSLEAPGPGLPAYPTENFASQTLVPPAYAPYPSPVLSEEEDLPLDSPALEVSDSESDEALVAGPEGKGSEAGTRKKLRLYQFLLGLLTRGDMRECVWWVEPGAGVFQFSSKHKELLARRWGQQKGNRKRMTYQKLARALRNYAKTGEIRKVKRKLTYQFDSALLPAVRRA
Chain of ELF4 (Q99607 whole entry): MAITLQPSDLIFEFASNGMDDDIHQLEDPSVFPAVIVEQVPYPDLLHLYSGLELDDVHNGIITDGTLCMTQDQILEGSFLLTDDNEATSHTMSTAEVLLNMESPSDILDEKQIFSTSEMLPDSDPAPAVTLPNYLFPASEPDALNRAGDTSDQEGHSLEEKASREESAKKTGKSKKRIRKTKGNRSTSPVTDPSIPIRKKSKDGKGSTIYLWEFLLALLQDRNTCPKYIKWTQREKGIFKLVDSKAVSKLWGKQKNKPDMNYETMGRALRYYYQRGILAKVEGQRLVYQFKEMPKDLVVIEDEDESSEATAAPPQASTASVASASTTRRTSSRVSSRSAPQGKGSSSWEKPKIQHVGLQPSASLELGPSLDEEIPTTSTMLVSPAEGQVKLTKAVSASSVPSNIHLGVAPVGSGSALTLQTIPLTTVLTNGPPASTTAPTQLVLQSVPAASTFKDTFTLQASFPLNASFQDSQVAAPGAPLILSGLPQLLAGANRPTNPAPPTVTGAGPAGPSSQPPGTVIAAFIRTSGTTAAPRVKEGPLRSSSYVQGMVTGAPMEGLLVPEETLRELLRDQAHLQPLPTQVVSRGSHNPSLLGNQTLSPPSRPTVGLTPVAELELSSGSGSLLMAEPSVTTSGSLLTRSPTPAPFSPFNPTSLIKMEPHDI
Chain of ETV1 (P50549 whole entry): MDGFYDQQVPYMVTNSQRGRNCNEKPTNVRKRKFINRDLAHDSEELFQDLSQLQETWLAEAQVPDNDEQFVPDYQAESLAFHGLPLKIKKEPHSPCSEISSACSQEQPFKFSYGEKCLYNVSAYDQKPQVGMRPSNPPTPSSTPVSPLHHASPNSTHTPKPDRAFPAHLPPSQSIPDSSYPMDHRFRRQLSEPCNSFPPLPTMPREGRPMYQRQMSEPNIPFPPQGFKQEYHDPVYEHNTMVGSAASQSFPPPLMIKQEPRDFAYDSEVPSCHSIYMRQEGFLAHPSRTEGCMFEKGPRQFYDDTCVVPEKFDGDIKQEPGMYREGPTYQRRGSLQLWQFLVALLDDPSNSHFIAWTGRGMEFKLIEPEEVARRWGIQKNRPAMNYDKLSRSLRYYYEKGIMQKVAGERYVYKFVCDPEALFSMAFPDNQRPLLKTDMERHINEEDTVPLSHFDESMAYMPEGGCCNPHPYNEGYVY
Chain of ELF1 (P32519 whole entry): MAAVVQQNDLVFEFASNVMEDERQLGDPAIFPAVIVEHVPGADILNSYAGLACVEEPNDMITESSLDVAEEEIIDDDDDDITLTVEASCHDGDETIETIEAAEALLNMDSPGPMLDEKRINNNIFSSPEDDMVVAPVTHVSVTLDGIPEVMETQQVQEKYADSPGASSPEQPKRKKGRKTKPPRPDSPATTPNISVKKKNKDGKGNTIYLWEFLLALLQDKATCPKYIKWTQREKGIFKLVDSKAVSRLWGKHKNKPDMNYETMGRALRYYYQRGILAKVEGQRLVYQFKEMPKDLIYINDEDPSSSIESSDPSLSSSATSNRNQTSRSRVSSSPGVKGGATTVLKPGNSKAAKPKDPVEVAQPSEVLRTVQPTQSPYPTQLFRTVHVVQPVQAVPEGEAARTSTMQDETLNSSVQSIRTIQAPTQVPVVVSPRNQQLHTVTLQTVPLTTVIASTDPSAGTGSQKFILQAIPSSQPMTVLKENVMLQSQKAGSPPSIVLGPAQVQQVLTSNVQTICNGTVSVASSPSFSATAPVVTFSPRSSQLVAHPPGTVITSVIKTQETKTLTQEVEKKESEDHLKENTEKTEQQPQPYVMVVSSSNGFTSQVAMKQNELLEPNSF

With GGAAAC, the binding signal with FLI1 is 1.2 fold enrichment (6-mer frequency, TF over GST control); with ELK1, 1.35 fold enrichment (6-mer frequency, TF over GST control); in the assay with GABPA, 1.25 fold enrichment (6-mer frequency, TF over GST control); with ERG, 1.57 fold enrichment (6-mer frequency, TF over GST control); with ELF1, 1.22 fold enrichment (6-mer frequency, TF over GST control); in the assay with EHF it was 1.47 fold enrichment (6-mer frequency, TF over GST control). For the same sequence, the binding signal in the assay with SPI1 is 1.25 fold enrichment (6-mer frequency, TF over GST control); with SPIB, 1.39 fold enrichment (6-mer frequency, TF over GST control); with ELK3, 1.43 fold enrichment (6-mer frequency, TF over GST control); with FEV, 1.67 fold enrichment (6-mer frequency, TF over GST control); with ETV5, 1.43 fold enrichment (6-mer frequency, TF over GST control); with SPIC it was 1.26 fold enrichment (6-mer frequency, TF over GST control). Moreover, the binding signal with ELF4 is 1.2 fold enrichment (6-mer frequency, TF over GST control); in the assay with ELK4 it was 1.01 fold enrichment (6-mer frequency, TF over GST control); in the assay with ETV2, 1.35 fold enrichment (6-mer frequency, TF over GST control); with ELF3 it was 1.42 fold enrichment (6-mer frequency, TF over GST control); in the assay with ETV1, 1.35 fold enrichment (6-mer frequency, TF over GST control).
